Our source for the Potency, outcome and activity change, negative = cell killing values is PubChem BioAssay (NCATS).

Test [1] can be described thus: Primary qHTS for inhibitors of nuclear receptor binding SET domain protein 2 (NSD2) in an isogenic RCH-ACV NSD2 p.E1099K mutant (9B) (AID 1645876). Also: nearly all actives have a fitted effect of over 70% in size. Also: potency is read from the fitted curve at half-maximal effect.
The nature of test [2]: Primary qHTS for inhibitors of nuclear receptor binding SET domain protein 2 (NSD2) in an RCH-ACV wild type WT cells (2C) (AID 1645877). Also: nearly all actives have a fitted effect of over 70% in size. Also: potency is read from the fitted curve at half-maximal effect.
The target of test [3] is Phospholipid hydroperoxide glutathione peroxidase GPX4 (Homo sapiens) (UniProt P36969). As to the kind of experiment: Primary qHTS Assay for Inhibitors of Recombinant Selenoprotein Glutathione Peroxidase 4 (GPX4) (AID 1845192). Also: nearly all actives have a fitted effect of over 65% in size. Also: potency is read from the fitted curve at half-maximal effect. Put shortly: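 GR-coupled readout: 100 nM GR, 1 mM GSH, 0.5 mM NADPH; NADPH fluorescence (ex 340/em 450 nm) read at t=0 and after 15 min RT. GPX4 200 nM, preincubated 30 min with compound; substrate 0.5 mM CHP.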
Phospholipid hydroperoxide glutathione peroxidase GPX4 (Homo sapiens), sequence (P36969 whole entry, looked up): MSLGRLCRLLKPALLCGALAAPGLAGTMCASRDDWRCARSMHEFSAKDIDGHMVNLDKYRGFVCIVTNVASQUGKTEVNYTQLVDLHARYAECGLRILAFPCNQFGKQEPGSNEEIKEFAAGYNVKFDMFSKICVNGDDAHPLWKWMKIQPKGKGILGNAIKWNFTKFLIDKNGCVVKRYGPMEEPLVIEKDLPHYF

In test [4] the target is Glutathione peroxidase 1 (Homo sapiens) (UniProt P07203). As to the kind of experiment: Primary qHTS Assay for Inhibitors of Recombinant Selenoprotein Glutathione Peroxidase 1 (GPX1) (AID 1845191). Also: nearly all actives have a fitted effect of over 65% in size. The gist of the method: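 Recombinant GPX1 (10 nM final) was preincubated with compound for 30 min at room temperature, then reacted with 1 mM GSH, 0.5 mM CHP, 0.5 mM NADPH and 100 nM glutathione reductase; NADPH fluorescence (340/450 nm) was read at 0 and 15 min.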
Glutathione peroxidase 1 (Homo sapiens), sequence (P07203 whole entry, looked up): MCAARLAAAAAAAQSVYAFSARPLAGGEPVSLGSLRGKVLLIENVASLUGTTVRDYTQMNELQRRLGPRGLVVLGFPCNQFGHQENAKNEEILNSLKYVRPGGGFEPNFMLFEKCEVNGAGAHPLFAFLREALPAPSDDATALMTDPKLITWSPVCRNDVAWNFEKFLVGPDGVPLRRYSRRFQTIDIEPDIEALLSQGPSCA

Results filed as inconclusive are left out. Unmarked numbers belong to inactive results. Active and inactive are the calls of the source. Calls follow the shape of the dose curve; as a rule, active = well fitted curve in the direction sought with a large enough effect; inconclusive = small, poorly fitted or top-dose-only effect, or another doubt; inactive = no such curve, though single readings can be large; an effect the other way counts as inactive or inconclusive.
% is scaled to controls: 0 for no effect and ±100 for the full control effect.

Regarding `CC(C(=O)O)c1cccc(Oc2ccccc2)c1` (configuration not stated), the Potency result in test [1], in test [2] and in test [3] was “inactive” throughout.
Take `c1ccc(CC2=NCCN2)cc1`: the Potency was 8.41 µM (active) in test [1] and 5.31 µM (active) in test [2]. In addition, in test [3], the Potency result is “inactive”.
For the molecule `C[C@@H](O)[C@H]1C(=O)N2C(C(=O)O)=C(S[C@@H]3CN[C@H](CNS(N)(=O)=O)C3)[C@H](C)[C@H]12`, the Potency result in test [1], in test [2], in test [4] and in test [3] was “inactive” throughout.
Turning to `COC(=O)C(c1ccccc1Cl)N1CCc2sccc2C1` (configuration not stated), the Potency entry in test [1], in test [2], in test [4] and in test [3] was “inactive” throughout.
Turning to `CC(=O)O[C@H]1C[C@@H]2CC[C@@H]3[C@H](CC[C@@]4(C)[C@H]3C[C@H]([N+]3(C)CCCCC3)[C@@H]4OC(C)=O)[C@@]2(C)C[C@@H]1N1CCCCC1`, the Potency result in test [1], in test [2] and in test [3] was “inactive” in each case.
Consider `C=CCN1CCc2nc(N)sc2CC1`, for which the Potency entry in test [1], in test [2] and in test [3] was “inactive” each time.
As to `CCCCN1C[C@H](O)[C@@H](O)[C@H](O)[C@H]1CO`, the Potency entry in test [1], in test [2] and in test [3] was “inactive” throughout.
For the molecule `Cc1c[nH]c2ccccc12`, the Potency result in test [1], in test [2] and in test [3] was “inactive” in each case.
For the molecule `CCCCCCCCCCCCCC(=O)OC(C)C`, the Potency entry in test [1], in test [2] and in test [3] was “inactive” in each case.
As to `CCOCCn1c(N2CCCN(C)CC2)nc2ccccc21`, the Potency entry in test [1], in test [2] and in test [3] was “inactive” throughout.
With `CC(O)Cn1cnc2c1c(=O)n(C)c(=O)n2C` (configuration not stated), the Potency result in test [1], in test [2], in test [4] and in test [3] was “inactive” in each case.
Take `CCC(Cc1c(I)cc(I)c(N)c1I)C(=O)O` (configuration not stated): the Potency result in test [1], in test [2], in test [4] and in test [3] was “inactive” each time.
Regarding `Cc1cc(C)cc(OCC2CNC(=O)O2)c1` (configuration not stated), the Potency entry in test [1], in test [2], in test [4] and in test [3] was “inactive” in each case.
For `CC1CCc2c(N3CCC(O)CC3)c(F)cc3c(=O)c(C(=O)O)cn1c23` (configuration not stated), the Potency result in test [1], in test [2], in test [4] and in test [3] was “inactive” throughout.
With `O=C(Nc1ccc([N+](=O)[O-])cc1)Nc1ccc([N+](=O)[O-])cc1`, the Potency entry in test [1], in test [2] and in test [3] was “inactive” throughout.
For `CC1=C(C(=O)O)N2C(=O)[C@@H](NC(=O)[C@H](N)c3ccccc3)[C@H]2SC1`, the Potency result in test [1], in test [2] and in test [3] was “inactive” throughout.
Consider `O=C(Oc1cccc2cccnc12)c1ccccc1`, for which the Potency entry in test [1], in test [2], in test [4] and in test [3] was “inactive” in each case.
As to `CN1CCc2cccc3c2[C@H]1Cc1ccc(O)c(O)c1-3`, the Potency in test [1] was 6.68 µM (active); in test [2], 7.5 µM (active). Further, the Potency entry in test [4] and in test [3] was “inactive” throughout.
As for `COc1cc(C)nc(-n2nc(C)cc2OC)n1`, the Potency result in test [1], in test [2], in test [4] and in test [3] was “inactive” each time.
As for `CCOc1ccccc1OCCN[C@H](C)Cc1ccc(OC)c(S(N)(=O)=O)c1`, the Potency result in test [1], in test [2], in test [4] and in test [3] was “inactive” throughout.
Regarding `CN1CCC[C@@H]1CCO[C@](C)(c1ccccc1)c1ccc(Cl)cc1`, the Potency in test [1] is 21.1 µM (active); in test [2], 13.3 µM (active). Besides, in test [3], the Potency entry was “inactive”.
On to `Cc1ccccc1OCC(O)CO` (configuration not stated), for which the Potency entry in test [1], in test [2] and in test [3] was “inactive” each time.
Take `C#C[C@]1(O)CC[C@H]2[C@@H]3CCc4cc(OC)ccc4[C@H]3CC[C@@]21C`: the Potency entry in test [1], in test [2], in test [4] and in test [3] was “inactive” in each case.
Regarding `CCN[C@@H]1C[C@H](N)[C@@H](OC2OC(CN)=CCC2N)[C@H](O)[C@H]1O[C@H]1OC[C@](C)(O)[C@H](NC)[C@H]1O` (some centres not stated), the outcome was “inactive [at 0.588 µM]” in test [1] and “inactive [at 0.409 µM]” in test [3]. Further, in test [2], the activity change, negative = cell killing was 2.3% [at 0.588 µM].
Regarding `Cc1cc(NS(=O)(=O)c2ccc(N)cc2)nc(C)n1`, the Potency entry in test [1], in test [2] and in test [3] was “inactive” throughout.
With `CCCCCN=C(N)N/N=C/c1c[nH]c2ccc(OC)cc12`, the Potency in test [1] was 7.5 µM (active); in test [2], 4.73 µM (active). Also, the Potency entry in test [4] and in test [3] was “inactive” throughout.
On to `N/C(=N\N=C\c1ccc(Cl)cc1)N/N=C/c1ccc(Cl)cc1`, for which the Potency entry in test [1], in test [2] and in test [3] was “inactive” throughout.
On to `Oc1c(Cl)cc(Cl)c(Cl)c1Cc1c(O)c(Cl)cc(Cl)c1Cl`, for which the Potency is 5.96 µM (active) in test [1], 5.96 µM (active) in test [2] and 25.5 µM (active) in test [3].
Consider `O=C(O)CCC(=O)Nc1ccc(S(=O)(=O)Nc2nccs2)cc1`, for which the Potency result in test [1], in test [2] and in test [3] was “inactive” in each case.
`C#C[C@]1(O)CC[C@H]2[C@@H]3CCC4=CC(=O)CC[C@@H]4[C@H]3CC[C@@]21CC`: the Potency entry in test [1], in test [2] and in test [3] was “inactive” throughout.
Take `CC(=O)Nc1ccc(CC(=O)O)cc1`: the Potency result in test [1], in test [2] and in test [3] was “inactive” in each case.
On to `O=[N+]([O-])c1ccc(/C=N\O)o1`, for which the Potency entry in test [2] is “inactive”.
As for `CCc1ccc(C(=O)C(C)CN2CCCCC2)cc1` (configuration not stated), in test [2], the Potency was 23.7 µM (active). For the same molecule, the Potency entry in test [4] and in test [3] was “inactive” each time.
Regarding `CN(C)CCN1C(=O)c2ccccc2N(C)c2ccccc21`, the Potency result in test [1], in test [4] and in test [3] was “inactive” each time.
Consider `CCN(CC)CCOc1ccccc1C(=O)CCc1ccccc1`, for which the Potency result in test [1], in test [4] and in test [3] was “inactive” in each case.
Consider `CCOC(=O)c1c(N)sc2c1CCN(Cc1ccccc1)C2`, for which, in test [1], the Potency is 16.8 µM (active). For the same molecule, in test [3], the Potency result was “inactive”.
